± gives the standard deviation of the averaged measurements. In all, about 33,000 sequences were measured (“E-score (rank enrichment, -0.5 to 0.5)”: median about -0.0028, highest 2% from about 0.23 on). This is one part of a sample in which the highest values are shown more often than they occur.
test system: 2Sb-muMax20 (muMax20 with two 1,3-bis(methyl)benzene Cys staples, A13C/A17C and Q88C/A92C, C-terminal Lys); experiment: PBM 8-mer E-score (E-score (rank enrichment, -0.5 to 0.5)); higher = stronger preferential binding
Experimental: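 Protein binding microarray (universal PBM chip covering all 10-mers in fixed probe flanks) with chemically synthesized human Max(13-93) bHLH-LZ analogs (not full-length Max) bearing noncanonical residues (hArg, Tha, Aib, Nle at 65) and aromatic Cys staples. Read-out per 8-mer (and its reverse complement): E-score (rank-based enrichment, -0.5 to 0.5) and Z-score of median probe intensity.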

| Sequence | PBM 8-mer E-score |
| --- | --- |
| AAATAGAA | -0.0324 ± 0.022 |
| AAGGCACT | 0.0491 ± 0.026 |
| ATCATTAA | 0.0944 ± 0.13 |
| AGTAGGGC | 0.0716 ± 0.0035 |
| CATATGCG | 0.192 ± 0.0076 |
| CCTGAAAC | -0.0931 ± 0.062 |
| CAATTCCA | 0.021 ± 0.024 |
| ACTACACG | 0.0218 ± 0.034 |
| GAGTGCCA | -0.0641 ± 0.028 |
| ACTTAAGT | 0.246 ± 0.033 |
| ATTGTGTC | 0.0993 ± 0.063 |
| CATTGCTA | 0.102 ± 0.021 |
| GTGGGGCA | 0.0926 ± 0.0061 |
| ATCATAAA | 0.000625 ± 0.011 |
| CAATGCTC | -0.0184 ± 0.021 |
| AACGTATA | 0.251 ± 0.032 |
| AATTATTC | 0.0609 ± 0.0053 |
| CACGAGGA | -0.017 ± 0.031 |
| GACGAGGA | -0.0396 ± 0.053 |
| GTATAATA | 0.226 ± 0.012 |
| ACATATAC | 0.137 ± 0.0056 |
| AATTAGTA | 0.281 ± 0.031 |

| Sequence | PBM 8-mer E-score |
| --- | --- |
| GGGGGTAA | -0.0157 ± 0.073 |
| CAAGGCAC | 0.0684 ± 0.076 |
| ATCGGCCC | 0.0612 ± 0.096 |
| GTGCTAAC | -0.0619 ± 0.0065 |
| CAACCCCG | -0.0958 ± 0.017 |
| TCATCAAA | -0.124 ± 0.034 |
| AAAAGCTA | 0.236 ± 0.025 |
| GCCAATTA | 0.127 ± 0.041 |
| ATTGCTAG | 0.141 ± 0.019 |
| AGGGAAAT | 0.264 ± 0.019 |
| ATCGGATC | -0.225 ± 0.064 |
| CGATATAA | 0.262 ± 0.066 |
| CATTAATA | 0.148 ± 0.024 |
| ACGACTAC | -0.086 ± 0.0098 |
| GTTGTCCA | 0.00715 ± 0.051 |
| AGCCTCAG | -0.0843 ± 0.053 |
| GCCCCAAA | 0.117 ± 0.0026 |
| TCCCCTAA | 0.196 ± 0.03 |
| ATATTAAC | 0.22 ± 0.076 |
| GCACGTGA | 0.241 ± 0.026 |
| ACCCCAGG | -0.107 ± 0.067 |
| TACTATAA | 0.239 ± 0.017 |

| Sequence | PBM 8-mer E-score |
| --- | --- |
| ACGCTTAC | -0.00865 ± 0.0059 |
| ACTATACG | 0.156 ± 0.033 |
| GCCCCACC | 0.289 ± 0.051 |
| AGACCGCC | -0.0551 ± 0.0086 |
| ACCGCCAC | -0.106 ± 0.0018 |
| CCCCGTAA | 0.276 ± 0.014 |
| CAGGATAG | 0.0195 ± 0.012 |
| AAGCGCTA | -0.041 ± 0.0066 |
| TAAATATA | 0.238 ± 0.0035 |
| ACTTCACA | 0.0282 ± 0.023 |
| ATATATGG | 0.279 ± 0.025 |
| CGCTACTC | -0.172 ± 0.031 |
| GCCTCCCA | -0.128 ± 0.085 |
| ATGAATGA | 0.181 ± 0.035 |
| AATAATAC | 0.0444 ± 0.028 |
| ACTTTCTG | -0.0565 ± 0.016 |
| ACCACCCG | -0.0962 ± 0.022 |
| ACATACAG | 0.188 ± 0.014 |
| ATACGCAG | -0.0883 ± 0.0056 |
| ACGCGCCC | 0.00592 ± 0.048 |
| ACTTTCTA | 0.241 ± 0.012 |
| ATGATTAA | -0.061 ± 0.032 |

| Sequence | PBM 8-mer E-score |
| --- | --- |
| CAACACAA | 0.0293 ± 0.052 |
| CCCCAACA | 0.256 ± 0.061 |
| GTAAGTTA | 0.0157 ± 0.033 |
| CTGACCAC | -0.0726 ± 0.025 |
| CTTAGCCA | -0.0016 ± 0.011 |
| ATAAATTA | 0.307 ± 0.014 |
| CTTAGTAC | 0.0932 ± 0.025 |
| GAGCCAAA | -0.057 ± 0.017 |
| GGTATTTA | 0.118 ± 0.052 |
| AAAAAGTT | 0.16 ± 0.014 |
| AATACCCG | -0.105 ± 0.092 |
| CATATGGC | 0.142 ± 0.035 |
| AGCGCTCA | -0.0925 ± 0.0074 |
| AGGATAAT | 0.148 ± 0.024 |
| AATGCATG | 0.26 ± 0.017 |
| CGAATGTC | -0.0317 ± 0.0078 |
| CACGCGGA | 0.28 ± 0.036 |
| CGTAGGAC | -0.224 ± 0.05 |
| TTCCCAAA | 0.0153 ± 0.013 |
| ACAATACA | 0.0315 ± 0.045 |
| CACCCATG | -0.0354 ± 0.1 |
| AATGGGTA | 0.039 ± 0.0031 |

| Sequence | PBM 8-mer E-score |
| --- | --- |
| CGGGGTAG | 0.147 ± 0.071 |
| ATAACCTC | 0.175 ± 0.016 |
| ACAATAAA | 0.157 ± 0.082 |
| AATGTGGG | 0.248 ± 0.054 |
| ACCCAAGC | -0.0166 ± 0.044 |
| ACTTGCGG | -0.169 ± 0.047 |
| GATATATA | 0.152 ± 0.015 |
| AAGGGAGG | 0.0917 ± 0.039 |
| AGCATTGG | -0.0228 ± 0.0039 |
| GATAGATA | -0.0327 ± 0.03 |
| TTAATGAA | 0.115 ± 0.088 |
| ATCCCACC | 0.193 ± 0.054 |
| AAAGCTGC | 0.108 ± 0.027 |
| ATATTAGC | 0.125 ± 0.041 |
| AACCCAAT | -0.0928 ± 0.095 |
| AATTGGCT | 0.131 ± 0.011 |
| GAATAGCA | 0.146 ± 0.046 |
| CTACAACA | 0.0685 ± 0.041 |
| CGATACGA | -0.06 ± 0.12 |
| GCCGTGTA | 0.0129 ± 0.059 |
| AGACAATA | 0.242 ± 0.082 |
